Reference: publication PMC7862700, “An all-to-all approach to the identification of sequence-specific readers for epigenetic DNA modifications on cytosine”

How the values were obtained:
Experiment in all cases: DAPPL (digital affinity profiling via proximity ligation, sequencing); 10 mM Tris-HCl pH 7.5, 50 mM NaCl, 1 mM DTT, 4% glycerol, room temperature, 30 min; GST-TFs on glutathione beads, 16-mer random dsDNA library, 0.1% formaldehyde crosslink after washing; high values mean tight binding
Settings in all cases: protein: recombinant; tags: N-terminal GST; dsDNA, one strand shown
[1] = biological target: T1, ERF (Homo sapiens, UniProt P50548 1-548)
T1 sequence: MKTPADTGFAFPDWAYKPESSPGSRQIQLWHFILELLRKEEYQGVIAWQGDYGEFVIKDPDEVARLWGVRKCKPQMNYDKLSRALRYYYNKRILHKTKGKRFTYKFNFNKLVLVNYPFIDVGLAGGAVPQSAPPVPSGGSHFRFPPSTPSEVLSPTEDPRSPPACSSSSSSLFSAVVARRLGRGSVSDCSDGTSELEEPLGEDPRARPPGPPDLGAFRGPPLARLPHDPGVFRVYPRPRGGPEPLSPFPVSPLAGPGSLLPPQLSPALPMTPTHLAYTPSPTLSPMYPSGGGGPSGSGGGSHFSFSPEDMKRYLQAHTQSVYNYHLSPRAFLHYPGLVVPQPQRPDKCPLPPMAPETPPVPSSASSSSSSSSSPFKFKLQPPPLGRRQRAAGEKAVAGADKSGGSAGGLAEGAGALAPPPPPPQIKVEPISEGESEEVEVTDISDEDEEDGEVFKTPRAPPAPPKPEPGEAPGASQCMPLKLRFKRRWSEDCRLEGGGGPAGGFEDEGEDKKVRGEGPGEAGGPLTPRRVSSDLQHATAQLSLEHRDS
Summary of the method: (§1)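 Binding signal is given per hexamer as its read frequency for a factor divided by its frequency in the tag-only sample. GST-fused human transcription factors were expressed in yeast, captured on glutathione beads, barcoded with DNA and pooled with that sample, then incubated with 200 nmole of a 16-mer random double-stranded DNA library in Tris/NaCl/DTT/glycerol buffer for 30 min at room temperature. The pools were then washed, crosslinked, proximity-ligated, amplified by PCR and sequenced on an Illumina NextSeq500.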

[2] = biological target: T2, ETV3L (Homo sapiens, UniProt Q6ZN32 1-361)
T2 sequence: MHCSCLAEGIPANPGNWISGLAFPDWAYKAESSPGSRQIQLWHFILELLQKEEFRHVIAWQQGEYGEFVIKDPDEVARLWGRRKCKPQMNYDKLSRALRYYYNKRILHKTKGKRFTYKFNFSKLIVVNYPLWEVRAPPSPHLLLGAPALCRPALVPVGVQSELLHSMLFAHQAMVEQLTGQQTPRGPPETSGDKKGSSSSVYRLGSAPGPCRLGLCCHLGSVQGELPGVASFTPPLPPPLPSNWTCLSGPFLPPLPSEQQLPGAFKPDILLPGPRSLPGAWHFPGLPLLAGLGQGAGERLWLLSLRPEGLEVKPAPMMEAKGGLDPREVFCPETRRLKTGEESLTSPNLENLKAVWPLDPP
Summary of the method: as §1

[3] = biological target: T3, ETS2 (Homo sapiens, UniProt P15036 1-469)
T3 sequence: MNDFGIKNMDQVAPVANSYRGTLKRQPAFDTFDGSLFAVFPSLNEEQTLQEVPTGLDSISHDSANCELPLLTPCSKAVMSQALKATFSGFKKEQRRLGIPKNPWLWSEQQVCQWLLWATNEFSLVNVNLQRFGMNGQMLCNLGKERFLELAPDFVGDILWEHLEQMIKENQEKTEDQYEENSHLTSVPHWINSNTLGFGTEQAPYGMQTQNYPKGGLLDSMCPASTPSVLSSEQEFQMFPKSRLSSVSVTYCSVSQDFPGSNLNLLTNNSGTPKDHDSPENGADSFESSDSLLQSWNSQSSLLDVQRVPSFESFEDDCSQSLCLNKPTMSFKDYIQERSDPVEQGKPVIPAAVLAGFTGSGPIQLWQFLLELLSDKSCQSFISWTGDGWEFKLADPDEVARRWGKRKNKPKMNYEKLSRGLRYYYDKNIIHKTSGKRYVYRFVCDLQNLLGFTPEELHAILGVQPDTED
Summary of the method: as §1

[4] = biological target: T4, SPDEF (Homo sapiens, UniProt O95238 1-335)
T4 sequence: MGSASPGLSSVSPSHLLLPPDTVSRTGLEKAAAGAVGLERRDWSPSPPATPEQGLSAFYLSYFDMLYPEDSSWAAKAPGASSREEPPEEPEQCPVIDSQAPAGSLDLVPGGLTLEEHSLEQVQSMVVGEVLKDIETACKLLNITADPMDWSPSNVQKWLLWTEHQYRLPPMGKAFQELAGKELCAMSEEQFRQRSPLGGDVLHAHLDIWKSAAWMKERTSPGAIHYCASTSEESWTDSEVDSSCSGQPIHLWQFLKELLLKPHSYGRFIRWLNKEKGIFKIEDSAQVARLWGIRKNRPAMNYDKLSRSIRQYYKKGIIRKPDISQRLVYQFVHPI
Summary of the method: as §1

[5] = biological target: T5, ETV7 (Homo sapiens, UniProt Q9Y603 1-341)
T5 sequence: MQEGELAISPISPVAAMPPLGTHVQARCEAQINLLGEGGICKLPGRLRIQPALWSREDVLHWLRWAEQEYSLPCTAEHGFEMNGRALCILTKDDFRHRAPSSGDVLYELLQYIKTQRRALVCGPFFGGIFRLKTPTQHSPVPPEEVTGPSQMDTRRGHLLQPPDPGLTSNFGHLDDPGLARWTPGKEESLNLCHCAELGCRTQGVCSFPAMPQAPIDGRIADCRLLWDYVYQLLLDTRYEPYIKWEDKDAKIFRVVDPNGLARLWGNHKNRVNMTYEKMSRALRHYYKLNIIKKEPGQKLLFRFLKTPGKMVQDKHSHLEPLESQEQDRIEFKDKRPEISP
Summary of the method: as §1

[6] = biological target: T6, ELF5 (Homo sapiens, UniProt Q9UKW6-2 1-255)
T6 sequence: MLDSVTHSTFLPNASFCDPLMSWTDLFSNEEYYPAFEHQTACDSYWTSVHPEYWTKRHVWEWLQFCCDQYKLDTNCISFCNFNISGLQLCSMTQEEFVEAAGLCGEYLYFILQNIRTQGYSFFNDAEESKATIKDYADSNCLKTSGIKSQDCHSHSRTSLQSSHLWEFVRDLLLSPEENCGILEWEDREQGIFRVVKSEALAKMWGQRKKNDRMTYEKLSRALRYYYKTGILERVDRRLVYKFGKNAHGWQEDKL
Summary of the method: as §1

[7] = biological target: T7, ETV3 (Homo sapiens, UniProt P41162-2 1-143)
T7 sequence: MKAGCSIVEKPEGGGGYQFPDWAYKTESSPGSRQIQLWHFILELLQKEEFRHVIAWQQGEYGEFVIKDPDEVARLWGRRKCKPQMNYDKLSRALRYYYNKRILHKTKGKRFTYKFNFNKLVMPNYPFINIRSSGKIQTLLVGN
Summary of the method: as §1

[8] = biological target: ETV6 (Homo sapiens, UniProt P41212 1-452)
Summary of the method: as §1

Chain of ETV6 (P41212 whole entry): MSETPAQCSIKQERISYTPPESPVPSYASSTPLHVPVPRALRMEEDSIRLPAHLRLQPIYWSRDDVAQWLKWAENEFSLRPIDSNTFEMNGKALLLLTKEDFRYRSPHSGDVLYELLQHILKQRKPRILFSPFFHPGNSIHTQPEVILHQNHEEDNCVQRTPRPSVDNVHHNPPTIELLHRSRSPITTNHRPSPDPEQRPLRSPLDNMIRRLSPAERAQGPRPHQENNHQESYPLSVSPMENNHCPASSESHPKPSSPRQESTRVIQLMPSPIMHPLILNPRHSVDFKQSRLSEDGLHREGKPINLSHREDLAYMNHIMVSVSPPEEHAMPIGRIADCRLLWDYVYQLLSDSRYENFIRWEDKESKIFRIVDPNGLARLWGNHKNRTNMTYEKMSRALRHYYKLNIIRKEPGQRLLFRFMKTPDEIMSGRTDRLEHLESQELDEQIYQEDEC

Sequence | binding signal [1] | binding signal [2] | binding signal [3] | binding signal [4] | binding signal [5] | binding signal [6] | binding signal [7] | binding signal [8]
TGCCTT | 1.24 fold enrichment (6-mer frequency, TF over GST control) | 1.52 fold enrichment (6-mer frequency, TF over GST control) | 1.38 fold enrichment (6-mer frequency, TF over GST control) | 1.32 fold enrichment (6-mer frequency, TF over GST control) | 1.28 fold enrichment (6-mer frequency, TF over GST control) | 1.39 fold enrichment (6-mer frequency, TF over GST control) | 1.31 fold enrichment (6-mer frequency, TF over GST control) | 1.23 fold enrichment (6-mer frequency, TF over GST control)
CACTAC | 1.33 fold enrichment (6-mer frequency, TF over GST control) | 1.29 fold enrichment (6-mer frequency, TF over GST control) | 1.31 fold enrichment (6-mer frequency, TF over GST control) | 1.14 fold enrichment (6-mer frequency, TF over GST control) | 1.27 fold enrichment (6-mer frequency, TF over GST control) | 1.26 fold enrichment (6-mer frequency, TF over GST control) | 1.26 fold enrichment (6-mer frequency, TF over GST control) | 1.24 fold enrichment (6-mer frequency, TF over GST control)
ATATGA | 1.13 fold enrichment (6-mer frequency, TF over GST control) | 1.14 fold enrichment (6-mer frequency, TF over GST control) | 1.09 fold enrichment (6-mer frequency, TF over GST control) | 1.05 fold enrichment (6-mer frequency, TF over GST control) | 1.12 fold enrichment (6-mer frequency, TF over GST control) | 1.1 fold enrichment (6-mer frequency, TF over GST control) | 1.08 fold enrichment (6-mer frequency, TF over GST control) | 1.06 fold enrichment (6-mer frequency, TF over GST control)
TATAGA | 1.06 fold enrichment (6-mer frequency, TF over GST control) | 1.18 fold enrichment (6-mer frequency, TF over GST control) | 1.04 fold enrichment (6-mer frequency, TF over GST control) | 1.14 fold enrichment (6-mer frequency, TF over GST control) | 1.08 fold enrichment (6-mer frequency, TF over GST control) | 1.09 fold enrichment (6-mer frequency, TF over GST control) | 1.07 fold enrichment (6-mer frequency, TF over GST control) | 1.11 fold enrichment (6-mer frequency, TF over GST control)
TACAAG | 1.1 fold enrichment (6-mer frequency, TF over GST control) | 1.05 fold enrichment (6-mer frequency, TF over GST control) | 1.1 fold enrichment (6-mer frequency, TF over GST control) | 1.1 fold enrichment (6-mer frequency, TF over GST control) | 1.02 fold enrichment (6-mer frequency, TF over GST control) | 1.06 fold enrichment (6-mer frequency, TF over GST control) | 1.02 fold enrichment (6-mer frequency, TF over GST control) | 1.04 fold enrichment (6-mer frequency, TF over GST control)
GAAACT | 1.03 fold enrichment (6-mer frequency, TF over GST control) | 1.22 fold enrichment (6-mer frequency, TF over GST control) | 1.22 fold enrichment (6-mer frequency, TF over GST control) | 1.13 fold enrichment (6-mer frequency, TF over GST control) | 1.31 fold enrichment (6-mer frequency, TF over GST control) | 1.28 fold enrichment (6-mer frequency, TF over GST control) | 1.16 fold enrichment (6-mer frequency, TF over GST control) | 1.2 fold enrichment (6-mer frequency, TF over GST control)
CCATAC | 1.27 fold enrichment (6-mer frequency, TF over GST control) | 1.22 fold enrichment (6-mer frequency, TF over GST control) | 1.18 fold enrichment (6-mer frequency, TF over GST control) | 1.2 fold enrichment (6-mer frequency, TF over GST control) | 1.14 fold enrichment (6-mer frequency, TF over GST control) | 1.09 fold enrichment (6-mer frequency, TF over GST control) | 1.08 fold enrichment (6-mer frequency, TF over GST control) | 1.21 fold enrichment (6-mer frequency, TF over GST control)
TTTTGA | 1.15 fold enrichment (6-mer frequency, TF over GST control) | 1.07 fold enrichment (6-mer frequency, TF over GST control) | 1.07 fold enrichment (6-mer frequency, TF over GST control) | 1.05 fold enrichment (6-mer frequency, TF over GST control) | 1.02 fold enrichment (6-mer frequency, TF over GST control) | 1 fold enrichment (6-mer frequency, TF over GST control) | 1.03 fold enrichment (6-mer frequency, TF over GST control) | 1.04 fold enrichment (6-mer frequency, TF over GST control)
